# According to PubChem BioAssay:
# Unmarked numbers belong to inactive results. The source made the active and inactive calls. Unless noted, no stated cut-off is given here; in the data, active means inhibition above about 44%; inactive means the rest.
# Experiments:
# [1] = StAR promoter reporter inhibitors, counter-screen for LRH-1 inverse agonist project, cell-based, luminescence, high throughput (AID 651611; in the data active means inhibition above about 28%); settings: StAR promoter luciferase reporter counterscreen, at 3.6 µM, active compounds read high
# [2] = biological target: Nuclear receptor subfamily 5 group A member 2 (Homo sapiens) (UniProt O00482); assay: LRH-1 (NR5A2) inverse agonists, retest, confirmation, cell-based, luminescence (AID 651613; in the data active means inhibition above about 42%;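 further: HEK293T cells co-transfected with LRH-1 and StAR promoter luciferase reporter; 0% = vehicle wells and 100% = parental cells lacking receptor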); settings: cell-based LRH-1 luciferase reporter, inverse agonism; at 3.6 µM; active compounds read high
# Sequence of Nuclear receptor subfamily 5 group A member 2 (Homo sapiens) (O00482 whole entry, looked up): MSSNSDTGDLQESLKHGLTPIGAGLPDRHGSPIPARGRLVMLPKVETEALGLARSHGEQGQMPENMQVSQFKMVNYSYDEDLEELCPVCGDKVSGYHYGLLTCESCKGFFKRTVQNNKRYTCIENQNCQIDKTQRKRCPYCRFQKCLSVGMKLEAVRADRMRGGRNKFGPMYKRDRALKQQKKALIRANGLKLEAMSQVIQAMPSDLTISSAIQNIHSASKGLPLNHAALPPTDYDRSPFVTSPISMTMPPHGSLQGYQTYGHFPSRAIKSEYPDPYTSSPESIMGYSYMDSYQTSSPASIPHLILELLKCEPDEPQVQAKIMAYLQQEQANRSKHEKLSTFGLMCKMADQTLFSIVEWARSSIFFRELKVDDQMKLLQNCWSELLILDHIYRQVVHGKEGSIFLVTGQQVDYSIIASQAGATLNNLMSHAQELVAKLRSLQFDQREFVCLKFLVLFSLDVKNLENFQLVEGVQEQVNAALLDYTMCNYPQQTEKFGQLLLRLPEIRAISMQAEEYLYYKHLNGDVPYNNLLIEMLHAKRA
# [3] = biological target: Steroidogenic factor 1 (Homo sapiens) (UniProt Q13285); assay: SF1 (NR5A1) inverse agonists, counter-screen for LRH-1 inverse agonist project, cell-based, luminescence, high throughput (AID 651614); settings: cell-based SF1 luciferase reporter, at 3.6 µM, active compounds read high;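 further: cells cotransfected with StAR promoter reporter and SF1 expression vector; 0% = vehicle on cells with receptor and 100% = vehicle on cells lacking receptor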
# Sequence of Steroidogenic factor 1 (Homo sapiens) (Q13285 whole entry, looked up, the tested form may be a part): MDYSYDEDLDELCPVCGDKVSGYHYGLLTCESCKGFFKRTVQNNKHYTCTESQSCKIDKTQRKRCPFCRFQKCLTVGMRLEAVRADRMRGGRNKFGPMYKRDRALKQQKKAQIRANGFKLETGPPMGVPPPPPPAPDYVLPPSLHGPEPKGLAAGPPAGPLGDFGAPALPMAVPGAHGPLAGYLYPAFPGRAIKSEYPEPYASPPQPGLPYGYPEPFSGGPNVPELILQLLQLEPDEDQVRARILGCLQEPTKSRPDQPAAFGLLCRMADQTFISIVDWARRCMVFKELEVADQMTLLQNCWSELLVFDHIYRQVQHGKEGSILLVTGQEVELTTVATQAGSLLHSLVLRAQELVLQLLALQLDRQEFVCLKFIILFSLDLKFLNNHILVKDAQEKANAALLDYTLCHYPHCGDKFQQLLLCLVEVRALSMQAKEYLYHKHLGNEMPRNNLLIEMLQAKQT
# [4] = VP16 transactivation reporter inhibitors, counter-screen for LRH-1 inverse agonist project, cell-based, luminescence, high throughput (AID 651615; in the data active means inhibition above about 33%); settings: Gal4-VP16 luciferase reporter cells, at 3.6 µM, active compounds read high
SMILES,inhibition [1],inhibition [2],inhibition [3],inhibition [4]
CCOc1ccc(NC(=O)CSc2nc3c(c(=O)n2-c2ccccc2OC)SCC3)cc1,8.34%,63.1% (active),58.7% (active),-10.6%
CCc1c(O)nc(SCC(=O)Nc2ccccc2C)n(-c2ccc(C)cc2)c1=O,14.4%,56.4% (active),66% (active),-1.84%
CCC(C)Nc1nc(-c2cccc(OC)c2O)nc2ccccc12 (configuration not stated),30.8% (active),52.4% (active),46.3% (active),-7%
CC(=O)Nc1cc(-c2ccc(S(C)(=O)=O)cc2)cn2c(-c3ccc(F)c(Cl)c3)cnc12,12.9%,61.1% (active),51.7% (active),3.98%
Cc1nc2ccccc2n1Cc1ccc(Cl)cc1,8.73%,56.1% (active),54.1% (active),47% (active)
CCCN(CC(=O)Nc1ccc(C(N)=O)cc1)CC(=O)Nc1ccccc1C,15.3%,55.4% (active),53.9% (active),6.63%
CCOc1ccc(NC(=O)COC(=O)C2COc3ccccc3O2)cc1 (configuration not stated),-6.6%,35.4%,28.8%,3.94%
COc1ccc(NS(=O)(=O)c2cccc(NC(=O)c3ccc(Cl)nc3)c2)cc1,37.9% (active),63.3% (active),66% (active),55.4% (active)
COc1ccc(S(=O)(=O)N2CCCN(CC(=O)Nc3ccc(OC)c(Cl)c3)CC2)cc1,17.7%,65.8% (active),57.7% (active),-5.36%
COc1ccc(-c2cc3ccccc3oc2=O)cc1NC(=O)c1ccc([N+](=O)[O-])o1,-51.4%,16%,22.5%,-68.2%
CCOc1ccc(CCNC(=O)COC(=O)c2nc(Cl)ccc2Cl)cc1OCC,-2.83%,39.2%,28.2%,-0.88%
O=C(Nc1ccc(Cc2ccncc2)cc1)c1cccc([N+](=O)[O-])c1,-10.2%,52.4% (active),51.9% (active),0.73%
COc1cc(-c2cc(-c3ccc(O)cc3)nc(N)c2C#N)ccc1O,36.1% (active),68.3% (active),53.9% (active),-133%
CN(CCC#N)Cc1cc(=O)oc2ccc3ccccc3c12,13.8%,55.2% (active),46.2% (active),5.57%
COc1ccc(NC(=O)CSc2nc(O)cc(=O)n2-c2ccccc2OC)cc1,4.7%,47.5% (active),38.3%,2.37%
COc1cc(CSc2nnnn2-c2ccc(C)cc2)cc(OC)c1OC,24.4%,53.3% (active),61.1% (active),44.8% (active)
COc1ccc(N2CCN(C(=O)CSc3nnc(-c4cc5ccccc5cc4O)n3C)CC2)cc1,19.8%,59% (active),58.3% (active),13.6%
O=C(CSc1nncc(=O)[nH]1)Nc1cccc([N+](=O)[O-])c1,11.7%,57.3% (active),53.2% (active),8.83%
